Experimental data reported in the supplement of paper PMC10849652.
The full data set covers some 7,900 targets. This sample favours those with a hit. About 0.6% of all pairs of compound and target were hits. Unmarked numbers belong to inactive results.

What was measured:
Assay in all cases: log2 fold change, soluble protein after heating vs DMSO (PISA); higher = thermal stabilisation; K562 cells, 10 uM, 30 min; active = over 0.2 and 3.5 SD of the protein, either way, in both replicates (recomputed)
IRAK-1-4 Inhibitor I = compound: C1COCCN1CCN2C3=CC=CC=C3N=C2NC(=O)C4=CC(=CC=C4)[N+](=O)[O-] [IRAK-1-4 Inhibitor I]
Summary of the method: (§1)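 Soluble protein was defined as the supernatant after 21,000xg for 90 min. It came from K562 cells at 2×10^6 cells/mL given 10 μM compound for 30 min, heated in aliquots for 3 min across 48°C-58°C, pooled, and extracted in PBS with 0.5% NP-40 at 4°C, and was quantified by TMTpro 16plex LC-MS/MS with equalised channel sums. Thermal stability against control samples, from duplicates, is reported as log2 fold change.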

ibrutinib = compound: C=CC(=O)N1CCC[C@@H](n2nc(-c3ccc(Oc4ccccc4)cc3)c3c(N)ncnc32)C1 [ibrutinib]
Summary of the method: as §1

[1] = compound: CC(=O)c1cnc2ccc(-c3cc(Cl)c(O)c(Cl)c3)nc2c1N[C@H]1CC[C@H](CN(C)C)CC1
Summary of the method: as §1

[2] = compound: CC(C)(O)CC(=O)NCCn1ccc2ncnc(Nc3ccc(Oc4cccc(C(F)(F)F)c4)c(Cl)c3)c21
Summary of the method: as §1

[3] = compound: CC(C)C1=C2N=C(C=C(N2N=C1)NCC3=CC=CC=C3)NCCCCCCN
Summary of the method: as §1

pinometostat = compound: CC(C)N(C[C@H]1O[C@@H](n2cnc3c(N)ncnc32)[C@H](O)[C@@H]1O)[C@H]1C[C@@H](CCc2nc3cc(C(C)(C)C)ccc3[nH]2)C1 [pinometostat]
Summary of the method: as §1

[4] = compound: CC1=C(C(CC(=O)N1)C2=CC=C(C=C2)C(F)(F)F)C(=O)NC3=C(C=C4C(=C3)C=NN4)F
Summary of the method: as §1

[5] = compound: CC1=C(C2=C(C=C1)C(=O)C3=CC=CC=C3N2CCCN)C
Summary of the method: as §1

ralimetinib = compound: CC(C)(C)Cn1c(N)nc2ccc(-c3[nH]c(C(C)(C)C)nc3-c3ccc(F)cc3)nc21 [ralimetinib]
Summary of the method: as §1

[6] = compound: CC(C)C[C@@H](C=O)NC(=O)[C@H](CC(C)C)NC(=O)[C@H](CC(C)C)NC(=O)OCc1ccccc1
Summary of the method: as §1

UniProt O75056, sequence (O75056 whole entry, looked up): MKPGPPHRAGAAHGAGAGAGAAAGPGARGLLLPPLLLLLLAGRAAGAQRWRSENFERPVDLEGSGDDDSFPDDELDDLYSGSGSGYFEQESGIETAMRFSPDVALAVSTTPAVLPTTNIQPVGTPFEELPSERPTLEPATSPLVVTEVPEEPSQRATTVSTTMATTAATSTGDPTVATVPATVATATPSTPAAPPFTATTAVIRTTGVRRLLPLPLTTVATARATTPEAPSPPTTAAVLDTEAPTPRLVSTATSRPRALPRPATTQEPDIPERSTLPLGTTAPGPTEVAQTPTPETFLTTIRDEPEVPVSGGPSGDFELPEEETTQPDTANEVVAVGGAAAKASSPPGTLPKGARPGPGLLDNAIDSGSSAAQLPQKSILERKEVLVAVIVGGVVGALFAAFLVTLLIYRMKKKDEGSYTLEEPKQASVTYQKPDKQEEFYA
UniProt Q7L099, sequence (Q7L099 whole entry, looked up): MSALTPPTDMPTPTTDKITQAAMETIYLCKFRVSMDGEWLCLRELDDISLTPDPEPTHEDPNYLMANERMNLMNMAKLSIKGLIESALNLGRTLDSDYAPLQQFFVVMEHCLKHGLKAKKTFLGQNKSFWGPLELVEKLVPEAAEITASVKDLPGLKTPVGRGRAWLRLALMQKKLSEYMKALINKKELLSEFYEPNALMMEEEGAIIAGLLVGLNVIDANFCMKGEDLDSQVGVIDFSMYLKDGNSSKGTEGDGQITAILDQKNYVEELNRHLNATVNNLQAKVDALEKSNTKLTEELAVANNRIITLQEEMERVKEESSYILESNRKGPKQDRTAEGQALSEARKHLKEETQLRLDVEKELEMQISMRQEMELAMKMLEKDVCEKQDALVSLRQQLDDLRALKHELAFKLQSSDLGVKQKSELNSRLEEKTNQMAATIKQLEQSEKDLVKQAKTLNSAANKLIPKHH
UniProt Q9BY78, sequence (Q9BY78 whole entry, looked up): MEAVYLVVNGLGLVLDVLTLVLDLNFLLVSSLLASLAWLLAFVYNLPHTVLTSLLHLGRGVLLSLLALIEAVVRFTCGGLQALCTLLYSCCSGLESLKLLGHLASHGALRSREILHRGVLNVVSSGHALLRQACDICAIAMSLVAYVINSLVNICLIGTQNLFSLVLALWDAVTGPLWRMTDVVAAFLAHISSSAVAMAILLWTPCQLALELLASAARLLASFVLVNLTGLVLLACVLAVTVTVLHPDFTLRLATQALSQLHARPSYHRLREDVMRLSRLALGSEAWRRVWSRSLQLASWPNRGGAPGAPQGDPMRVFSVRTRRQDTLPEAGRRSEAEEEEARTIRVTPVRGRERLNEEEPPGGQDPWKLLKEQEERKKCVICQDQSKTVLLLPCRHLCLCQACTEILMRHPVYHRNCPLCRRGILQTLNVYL
UniProt P43003, sequence (P43003 whole entry, looked up): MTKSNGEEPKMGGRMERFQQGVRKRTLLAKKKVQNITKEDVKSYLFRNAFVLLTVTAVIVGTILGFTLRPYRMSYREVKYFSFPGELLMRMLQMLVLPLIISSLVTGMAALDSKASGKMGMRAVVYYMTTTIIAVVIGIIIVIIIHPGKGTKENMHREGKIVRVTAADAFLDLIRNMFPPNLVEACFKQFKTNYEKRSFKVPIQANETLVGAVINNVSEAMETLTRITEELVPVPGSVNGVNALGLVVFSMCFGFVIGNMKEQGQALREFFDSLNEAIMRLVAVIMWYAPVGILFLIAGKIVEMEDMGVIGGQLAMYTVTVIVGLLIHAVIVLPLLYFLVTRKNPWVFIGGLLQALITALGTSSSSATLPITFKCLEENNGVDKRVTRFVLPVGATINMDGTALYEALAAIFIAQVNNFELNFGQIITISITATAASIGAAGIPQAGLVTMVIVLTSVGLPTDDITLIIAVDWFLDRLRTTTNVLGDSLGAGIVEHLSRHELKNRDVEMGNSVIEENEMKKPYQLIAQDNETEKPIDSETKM
UniProt Q9BWJ5, sequence (Q9BWJ5 whole entry, looked up): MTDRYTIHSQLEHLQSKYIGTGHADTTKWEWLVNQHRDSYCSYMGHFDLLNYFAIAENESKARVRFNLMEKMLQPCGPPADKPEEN
UniProt O43819, sequence (O43819 whole entry, looked up): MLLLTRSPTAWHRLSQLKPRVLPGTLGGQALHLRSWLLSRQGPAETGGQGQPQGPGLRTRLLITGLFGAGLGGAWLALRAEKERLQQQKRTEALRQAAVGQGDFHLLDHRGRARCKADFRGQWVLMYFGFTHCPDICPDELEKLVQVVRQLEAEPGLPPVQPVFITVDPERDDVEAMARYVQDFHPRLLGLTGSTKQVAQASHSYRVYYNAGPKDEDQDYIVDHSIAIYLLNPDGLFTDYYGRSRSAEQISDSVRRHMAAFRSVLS
UniProt Q96GF1, sequence (Q96GF1 whole entry, looked up): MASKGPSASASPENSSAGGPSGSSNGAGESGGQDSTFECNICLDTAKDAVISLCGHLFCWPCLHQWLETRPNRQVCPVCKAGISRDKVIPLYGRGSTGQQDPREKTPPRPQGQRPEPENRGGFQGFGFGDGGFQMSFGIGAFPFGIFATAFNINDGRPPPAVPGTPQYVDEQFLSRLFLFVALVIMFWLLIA
UniProt Q96NL6, sequence (Q96NL6 whole entry, looked up): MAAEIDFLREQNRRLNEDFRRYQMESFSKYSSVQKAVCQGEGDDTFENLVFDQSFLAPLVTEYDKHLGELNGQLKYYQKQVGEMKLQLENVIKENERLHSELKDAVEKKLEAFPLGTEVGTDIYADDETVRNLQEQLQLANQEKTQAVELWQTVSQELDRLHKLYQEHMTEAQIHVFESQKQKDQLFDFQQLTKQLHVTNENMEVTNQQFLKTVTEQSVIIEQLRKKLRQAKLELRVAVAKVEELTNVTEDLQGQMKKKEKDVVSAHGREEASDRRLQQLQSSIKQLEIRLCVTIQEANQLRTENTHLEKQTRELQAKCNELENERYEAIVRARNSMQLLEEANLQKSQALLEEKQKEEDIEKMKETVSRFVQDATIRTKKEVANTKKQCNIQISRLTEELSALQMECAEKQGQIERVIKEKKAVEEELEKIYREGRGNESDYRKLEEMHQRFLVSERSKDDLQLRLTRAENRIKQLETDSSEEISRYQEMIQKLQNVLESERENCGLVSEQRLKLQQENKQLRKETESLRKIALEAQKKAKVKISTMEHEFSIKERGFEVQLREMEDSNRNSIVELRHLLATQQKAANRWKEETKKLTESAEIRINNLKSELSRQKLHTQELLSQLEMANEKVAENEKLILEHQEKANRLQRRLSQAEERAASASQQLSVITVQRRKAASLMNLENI
UniProt P78332, sequence (P78332 whole entry, looked up): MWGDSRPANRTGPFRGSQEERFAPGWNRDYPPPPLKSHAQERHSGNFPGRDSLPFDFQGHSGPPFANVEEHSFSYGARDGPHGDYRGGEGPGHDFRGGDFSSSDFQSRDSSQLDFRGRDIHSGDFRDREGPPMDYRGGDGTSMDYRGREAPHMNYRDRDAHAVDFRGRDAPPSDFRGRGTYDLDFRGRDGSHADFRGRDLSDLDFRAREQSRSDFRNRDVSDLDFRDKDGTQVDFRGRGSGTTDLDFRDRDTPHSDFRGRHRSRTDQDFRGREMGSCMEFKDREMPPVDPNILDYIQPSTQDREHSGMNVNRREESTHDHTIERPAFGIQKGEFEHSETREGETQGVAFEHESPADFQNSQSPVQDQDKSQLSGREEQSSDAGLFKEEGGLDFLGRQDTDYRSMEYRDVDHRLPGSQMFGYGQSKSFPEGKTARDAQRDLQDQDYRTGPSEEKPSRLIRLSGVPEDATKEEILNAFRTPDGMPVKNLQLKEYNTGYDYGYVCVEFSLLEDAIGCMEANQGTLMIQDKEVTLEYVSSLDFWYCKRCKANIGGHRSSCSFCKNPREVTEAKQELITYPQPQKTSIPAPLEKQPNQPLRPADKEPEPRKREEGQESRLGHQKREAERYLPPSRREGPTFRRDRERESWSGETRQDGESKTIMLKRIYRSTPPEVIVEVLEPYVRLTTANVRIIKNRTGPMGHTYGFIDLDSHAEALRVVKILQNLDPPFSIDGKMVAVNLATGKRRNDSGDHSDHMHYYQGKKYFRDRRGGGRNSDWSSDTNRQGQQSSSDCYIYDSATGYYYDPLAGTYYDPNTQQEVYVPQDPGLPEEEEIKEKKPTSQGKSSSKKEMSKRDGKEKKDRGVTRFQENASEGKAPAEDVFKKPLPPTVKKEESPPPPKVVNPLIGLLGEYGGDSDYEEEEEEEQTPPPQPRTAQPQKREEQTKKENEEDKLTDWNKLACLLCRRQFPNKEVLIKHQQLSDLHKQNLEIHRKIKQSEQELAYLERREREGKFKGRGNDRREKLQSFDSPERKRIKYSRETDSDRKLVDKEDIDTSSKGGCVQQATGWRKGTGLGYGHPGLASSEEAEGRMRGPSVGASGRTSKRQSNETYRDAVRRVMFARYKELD
UniProt Q96LZ7, sequence (Q96LZ7 whole entry, looked up): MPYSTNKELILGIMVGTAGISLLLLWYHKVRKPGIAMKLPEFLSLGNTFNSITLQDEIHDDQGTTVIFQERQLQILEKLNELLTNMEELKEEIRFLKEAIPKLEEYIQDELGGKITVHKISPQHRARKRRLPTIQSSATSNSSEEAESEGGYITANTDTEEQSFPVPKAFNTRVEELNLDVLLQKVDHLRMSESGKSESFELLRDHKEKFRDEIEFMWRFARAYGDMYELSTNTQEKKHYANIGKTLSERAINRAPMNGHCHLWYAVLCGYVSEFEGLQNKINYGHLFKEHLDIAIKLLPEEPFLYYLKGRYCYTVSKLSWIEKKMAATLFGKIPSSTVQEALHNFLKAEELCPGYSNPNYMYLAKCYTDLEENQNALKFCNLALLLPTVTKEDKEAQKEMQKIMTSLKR
UniProt Q9Y3L5, sequence (Q9Y3L5 whole entry, looked up): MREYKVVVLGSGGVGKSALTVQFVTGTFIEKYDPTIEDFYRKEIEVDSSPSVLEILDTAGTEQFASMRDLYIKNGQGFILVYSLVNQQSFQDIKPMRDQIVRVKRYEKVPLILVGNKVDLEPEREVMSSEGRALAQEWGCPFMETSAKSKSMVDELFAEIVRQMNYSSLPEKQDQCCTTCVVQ
UniProt Q5VUM1, sequence (Q5VUM1 whole entry, looked up): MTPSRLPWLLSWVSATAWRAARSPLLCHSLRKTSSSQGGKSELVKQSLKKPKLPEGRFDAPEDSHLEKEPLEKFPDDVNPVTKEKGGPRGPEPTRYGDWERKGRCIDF

Row | Target | log2 fold change (IRAK-1-4 Inhibitor I) | log2 fold change (ibrutinib) | log2 fold change [1] | log2 fold change [2] | log2 fold change [3] | log2 fold change (pinometostat) | log2 fold change [4] | log2 fold change [5] | log2 fold change (ralimetinib) | log2 fold change [6]
1 | SF3B5 (UniProt Q9BWJ5) | 0.055 | 0.127 | -0.067 | -0.224 | 0.118 | 0.045 | 0.011 | 0.156 |  | 
2 | RPS15 (UniProt P62841) | -0.114 | 0.11 | -0.042 | 0.103 | -0.043 | 0.088 | 0.071 | -0.574 (active) | 0.076 | 0.11
3 | RANBP2 (UniProt P49792) | 0.024 | 0.035 | 0.081 | -0.043 | -0.136 | -0.017 | 0.169 | 0.076 | 0.022 | 0.024
4 | RCC1 isoform 2 (UniProt P18754) | -0.026 | -0.04 | -0.14 | -0.16 | -0.094 | 0.023 | -0.08 | -0.899 (active) | 0 | 0.041
5 | RECQL (UniProt P46063) | 0.013 | 0.002 | -0.023 | -0.039 | -0.033 | -0.013 | -0.031 | 0.266 (active) | -0.024 | -0.02
6 | RAD50, A0A494C0Y7 | 0.015 | 0.072 | -0.037 |  |  | 0.015 |  | 0.051 | -0.085 | 0.196
7 | SCO2 (UniProt O43819) | 0.02 | 0.014 | -0.06 | -0.154 | -0.071 | 0.054 |  | 0.07 | 0.142 | 0.024
8 | SERINC3 (UniProt Q13530) | -0.006 | -0.01 | -0.027 | -0.304 | -0.399 (active) | -0.01 | 0 | -0.039 | -0.14 | 0.17
9 | RSRC2 (UniProt Q7L4I2) | 0.03 | -0.035 | -0.284 (active) | -0.033 | -0.013 | -0.019 | 0.028 | 0.016 | 0.012 | -0.026
10 | SEPTIN5 (UniProt Q99719) | 0.014 | -0.013 | -0.031 | -0.03 | 0.034 | -0.041 | -0.005 | 0.011 | -0.084 | -0.051
11 | RNF2 (UniProt Q99496) | -0.024 | 0.086 | 0.001 | -0.065 | 0.091 | 0.066 | 0.04 | -0.058 |  | 
12 | RPL31 (UniProt P62899) | -0.168 | -0.021 | 0.138 | 0.052 | -0.013 | 0.273 | -0.006 | -0.625 (active) | 0.1 | 0.14
13 | SDHAF4 (UniProt Q5VUM1) | -0.071 | 0.01 | -0.055 | 0.081 | 0.149 | -0.082 | -0.101 | 0.021 |  | 
14 | RBM33 (UniProt Q96EV2) | -0.058 | 0.024 | -0.063 | 0.046 | -0.018 | -0.01 | 0.001 | -0.282 (active) | 0.014 | -0.01
15 | RCOR3 isoform 3 (UniProt Q9P2K3) | 0.009 | -0.053 | -0.188 |  | -0.048 | -0.038 | 0.011 | -0.035 | 0.017 | 0.062
16 | SAP30 (UniProt O75446) | 0.018 |  | 0.085 | 0.151 | 0.111 | 0.111 | 0.041 |  |  | 
17 | SAMD4B (UniProt Q5PRF9) | 0.007 | -0.024 |  | 0.133 | 0.142 | 0.051 | 0.05 | 0.039 | 0.053 | 0.04
18 | SCLT1 (UniProt Q96NL6) | -0.046 | -0.049 |  |  |  | 0.005 | -0.118 | 0.129 |  | 
19 | SH3PXD2B (UniProt A1X283) |  | -0.115 | -0.005 | 0.035 | 0.075 |  | -0.054 | 0.027 |  | 
20 | ROMO1 (UniProt P60602) |  | 0.069 | -0.044 | 0.052 | -0.051 |  | 0.039 | -0.077 | -0.024 | -0.083
21 | RRP36 (UniProt Q96EU6) |  | 0.045 | 0.122 | 0 | 0.044 |  | 0.021 | -0.785 (active) | 0.083 | 0.042
22 | RNF26 (UniProt Q9BY78) |  | -0.033 |  |  |  |  |  |  | 0.095 | 0.281
23 | SAFB2 (UniProt K7EQU4) | -0.129 | 0.131 |  | -0.042 |  | -0.051 | -0.31 |  |  | 
24 | SDC3 (UniProt O75056) |  |  | 0.089 | -0.006 |  |  | 0.042 | -0.036 |  | 
25 | RMDN2 isoform 2 (UniProt Q96LZ7) | 0.034 |  |  |  |  | 0.025 | -0.192 |  | 0.095 | 0.137

Row | Target | log2 fold change (IRAK-1-4 Inhibitor I) | log2 fold change (ibrutinib) | log2 fold change [1] | log2 fold change [2] | log2 fold change [3] | log2 fold change (pinometostat) | log2 fold change [4] | log2 fold change [5] | log2 fold change (ralimetinib) | log2 fold change [6]
26 | SIK3 (UniProt H0Y4E8) | 0.043 |  | -0.425 (active) |  | 0.186 | -0.036 | 0.179 | -0.124 | 0.135 | -0.167
27 | RBM6 (UniProt P78332) | 0.146 |  | -0.208 |  |  | -0.09 | -0.19 | -0.16 |  | 
28 | RPS19 (UniProt M0R2L9) |  |  | -0.083 |  |  |  | 0.538 | -0.177 |  | 
29 | RICTOR isoform 3 (UniProt Q6R327) |  |  | 0.866 (active) | -0.084 | -0.584 |  | 0.07 | -0.223 |  | 
30 | SEMG2 (UniProt Q02383) |  | -0.031 | -0.148 | -0.011 |  |  | -0.031 | 0.049 |  | 
31 | RUFY3 isoform 3 (UniProt Q7L099) | -0.008 |  | 0.023 |  | -0.098 | 0.035 | -0.123 | 0.044 | 0.196 | -0.054
32 | RNF185 (UniProt Q96GF1) |  | 0.045 | 0.087 |  | -0.011 |  | 0.006 | 0.276 | -0.04 | -0.003
33 | SEPTIN5 (UniProt G3XAH0) |  | 0.018 | 0.123 | -0.133 | 0.092 |  | -0.003 | 0.027 | -0.056 | -0.009
34 | RALGPS2 (UniProt Q86X27) | -0.249 | 0.061 | -0.045 | 0.051 | 0.141 | 0.397 |  | 0.029 |  | 
35 | RBMY1E (UniProt A6NEQ0) | 0.019 | -0.024 |  |  | 0.134 | -0.032 | 0.026 | -0.01 | 0.131 | 0.141
36 | RPS6KA5 (UniProt O75582) | 0.071 |  |  | -0.042 | -0.218 | -0.431 |  |  | -0.11 | 0.069
37 | RBM26 isoform 3 (UniProt Q5T8P6) |  |  | -0.528 |  |  |  |  |  |  | 
38 | SCAMP2 (UniProt O15127) |  | 0.09 | 0.08 | 0.013 | 0.003 |  | -0.093 | -0.066 | -0.019 | 0.036
39 | SLC12A5 (UniProt Q9H2X9) | -0.024 | -0.006 | -0.101 | 0.14 | 0.052 | -0.113 |  | 0.047 |  | 
40 | SDCBP isoform 2 (UniProt O00560) |  | 0 |  | 0.008 | -0.444 |  | -0.29 | 0.033 | 0.06 | 0.13
41 | RPS3 (UniProt E9PJN9) |  |  |  |  |  |  |  | -0.126 | 0.228 | 0.134
42 | RNF41 (UniProt Q9H4P4) |  | -0.104 | 0.082 |  |  |  |  |  |  | 
43 | SLC1A3 (UniProt P43003) |  | 0.168 | 0.056 | 0.007 | 0.238 |  | 0.018 | 0.029 | 0.058 | -0.064
44 | S100A10 (UniProt P60903) |  | 0.605 | -0.345 |  |  |  | -0.06 | 0.522 |  | 
45 | RAB3D (UniProt O95716) |  | -0.096 | -0.02 |  | 0.121 |  | -0.14 | -0.104 | 0.133 | -0.605 (active)
46 | RAP2C (UniProt Q9Y3L5) |  | 0.016 | -0.032 | -0.107 | 0.148 |  | -0.104 | 0.11 | 0.021 | 0.048
47 | RPS3A (UniProt D6R9B6) |  |  | -0.124 |  |  |  |  | -0.363 |  | 
48 | SH2D1B (UniProt O14796) | 0.202 |  | -1.57 (active) | -0.052 | 0.095 | 0.027 | 0.106 | -0.004 | 0.042 | 0.005
49 | RNF220 isoform 3 (UniProt Q5VTB9) |  |  | 0.086 |  | 0.056 |  |  |  |  | 
